Data: the supplement of paper PMC12350171
Counter-ions that a name gives are not always drawn. A number with no mark means an inactive call.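 The calls were made as follows: active = normalised median growth AUC below 0.1 of DMSO control; inactive = AUC 0.1 or higher.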

Assays:
Assay in all cases: growth AUC normalised to DMSO control (median) (fraction of control); higher = less growth inhibition, active = hit call of the paper
Settings in all cases: 20 µM
P. vulgatus RND KO = test system: P. vulgatus RND KO
In short: (§1)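 Strains were passaged twice overnight without oxygen, then grown in mGAM in 96-well plates with each approved-drug library compound at 20 μM and 1% DMSO, starting at OD578 0.01. OD578 was read hourly for 24 h inside an anaerobic incubator. Curves were truncated at entry into stationary phase, and the trapezoidal-rule area under the curve was normalised to same-plate vehicle wells. The value is the median across three biological replicates.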

P. vulgatus WT = test system: P. vulgatus WT
In short: as §1

[1] = test system: S. enterica typhimurium WT
In short: as §1

[2] = test system: S. enterica typhimurium tolC KO
In short: as §1
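Also: active when median AUC fell below 0.1.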

Row | SMILES | growth AUC normalised to DMSO control (P. vulgatus RND KO) | growth AUC normalised to DMSO control (P. vulgatus WT) | growth AUC normalised to DMSO control [1] | growth AUC normalised to DMSO control [2]
1 | CN(C)CCCN1c2ccccc2[S+]([O-])c2ccc(Cl)cc21 (centres undefined) [Chlorpromazine Sulfoxide] | 1.07 | 1.03 | 0.995 | 1.01
2 | O=C(O)Cc1csc(-c2ccc(Cl)cc2)n1 [Fenclozic acid] | 1.01 | 1.03 | 1.01 | 0.98
3 | CC(C)c1ccc2oc3nc(N)c(C(=O)O)cc3c(=O)c2c1 [Amlexanox] | 1.02 | 1.01 | 0.996 | 0.971
4 | COc1ncnc(NS(=O)(=O)c2ccc(N)cc2)c1OC [Sulfadoxine] | 0.981 | 0.982 | 0.99 | 0.993
5 | O=C(O)c1cc(=O)[nH]c(=O)[nH]1 [Orotic acid] | 0.976 | 0.993 | 1 | 1.01
6 | CCOc1ccc2nc3cc(N)ccc3c(N)c2c1 [Ethacridine lactate] | 0.999 | 0.961 | 0.991 | 0.977
7 | CNCC[C@@H](Oc1cccc2ccccc12)c1cccs1 [(R)-Duloxetine hydrochloride] | 1.02 | 0.993 | 0.999 | 0.929
8 | Cn1cc([S+](C)[O-])c(=O)c2ccc(F)cc21 (centres undefined) [Flosequinan] | 1.04 | 1.03 | 0.992 | 0.99
9 | COc1cc2/c(=N/c3ccc(Br)cc3F)nc[nH]c2cc1OCC1CCN(C)CC1 [Vandetanib] | 1.1 | 1.08 | 1.02 | 1.01
10 | CCCCCCNC(=O)n1cc(F)c(=O)[nH]c1=O [Carmofur] | 0.0803 (active) | 0.0792 (active) | 0.806 | 0.717
11 | CN(C/C=C/C#CC(C)(C)C)Cc1cccc2ccccc12 [Terbinafine] | 1.01 | 0.998 | 1.01 | 0.928
12 | CN1CC(=O)N2[C@H](c3ccc4c(c3)OCO4)c3[nH]c4ccccc4c3C[C@@H]2C1=O [Tadalafil] | 0.919 | 0.845 | 0.996 | 0.981
13 | O=C(CCCl)NCc1ccccc1 [Beclamide] | 0.972 | 0.966 | 1.01 | 0.974
14 | O=C(O)C1CSCN1 (centres undefined) [Timonacic] | 0.993 | 0.999 | 0.998 | 0.998
15 | O=C1c2c(O)ccc(O)c2C(=O)c2c(NCCNCCO)ccc(NCCNCCO)c21 [Mitoxantrone dihydrochloride] | 1.11 | 1.04 | 1 | 0.999
16 | Nc1ccc2cc3ccc(N)cc3nc2c1 [Proflavine hemisulfate] | 0.996 | 0.995 | 0.955 | 0.91
17 | C[C@]12CCC3=C4CCC(=O)C=C4CC[C@H]3[C@@H]1CC[C@@]2(O)CC#N [Dienogest] | 1.03 | 1.04 | 1.02 | 1.02
18 | CC(=O)Nc1c(I)c(NC(C)=O)c(I)c(C(=O)O)c1I [Diatrizoic acid dihydrate] | 0.922 | 0.995 | 0.998 | 0.995

Row | SMILES | growth AUC normalised to DMSO control (P. vulgatus RND KO) | growth AUC normalised to DMSO control (P. vulgatus WT) | growth AUC normalised to DMSO control [1] | growth AUC normalised to DMSO control [2]
19 | O=P(O)(O)C(O)(Cc1cccnc1)P(=O)(O)O [Risedronic acid monohydrate] | 0.976 | 0.999 | 1.01 | 1
20 | CC(=O)NS(=O)(=O)c1ccc(NC(=O)c2ccccc2C(=O)O)cc1 [Phthalylsulfacetamide] | 0.999 | 0.997 | 1 | 1
21 | O=C(c1cc(O)c(O)c(O)c1)c1ccc(O)c(O)c1O [Exifone] | 0.975 | 0.993 | 0.986 | 0.995
22 | COc1ccc(CN2CCN(C(c3ccc(F)cc3)c3ccc(F)cc3)CC2)c(OC)c1OC [Lomerizine dihydrochloride] | 0.997 | 0.986 | 1.01 | 0.978
23 | CC1(C)O[C@@H]2C[C@H]3[C@@H]4CCC5=CC(=O)C=C[C@]5(C)[C@H]4[C@@H](O)C[C@]3(C)[C@]2(C(=O)CO)O1 [Desonide] | 0.783 | 0.993 | 0.996 | 1
24 | CCC(C)(C)c1ccc(CC(C)CN2C[C@@H](C)O[C@@H](C)C2)cc1 (some centres undefined) [Amorolfine hydrochloride] | 1.01 | 1.03 | 1.01 | 0.963
25 | C=C(NC(=O)C(=C)NC(=O)c1csc(C2=N[C@@H]3c4csc(n4)[C@H]4NC(=O)c5csc(n5)[C@H]([C@](C)(O)[C@@H](C)O)NC(=O)[C@H]5CSC(=N5)/C(=C/C)NC(=O)[C@H]([C@@H](C)O)NC(=O)c5csc(n5)[C@]3(CC2)NC(=O)[C@H](C)NC(=O)C(=C)NC(=O)[C@H](C)NC(=O)[C@H]([C@@H](C)CC)N[C@@H]2C=Cc3c([C@H](C)O)cc(nc3[C@H]2O)C(=O)O[C@@H]4C)n1)C(N)=O [Thiostrepton] | 0.0151 (active) | 0.0162 (active) | 1 | 1
26 | CCOC(=O)CC(=O)N1CCSC1COc1ccccc1OC (centres undefined) [Moguisteine] | 0.965 | 0.965 | 1.01 | 0.986
27 | C[C@@H]1CCO[C@H]2Cn3cc(C(=O)NCc4ccc(F)cc4F)c(=O)c(O)c3C(=O)N12 [Dolutegravir] | 0.0521 (active) | 0.049 (active) | 1 | 0.907
28 | COc1cc(C(=O)N2CCOCC2)cc(OC)c1OC [Trimetozine] | 1.01 | 1.01 | 0.996 | 0.991
29 | CCOC(=O)Nc1ccc(NCc2ccc(F)cc2)nc1N [Flupirtine] | 1.08 | 1.05 | 1 | 0.979
30 | Cc1cc2nc3c(=O)[nH]c(=O)nc-3n(C[C@H](O)[C@H](O)[C@H](O)CO)c2cc1C [Riboflavine] | 1.11 | 1.07 | 1 | 0.991
31 | N#C/C(=C1/SCC(c2ccccc2Cl)S1)n1ccnc1 (centres undefined) [Lanoconazole] | 1.04 | 1.08 | 1 | 0.834
32 | CC(C)(C)CC(C)(C)c1ccc(O)c(Cc2ccc(Cl)cc2Cl)c1 [Clofoctol] | 0.619 | 0.581 | 0.995 | 1.02
33 | CCOC(=O)c1c(N)sc2c1CCN(Cc1ccccc1)C2 [Tinoridine hydrochloride] | 0.91 | 0.852 | 0.989 | 0.969
34 | CC(/C=C1\SC(=S)N(CC(=O)O)C1=O)=C\c1ccccc1 [Epalrestat] | 1.01 | 1.05 | 1.01 | 0.921
35 | CC(C)(CO)[C@@H](O)C(=O)NCCC(=O)NCCSSCCNC(=O)CCNC(=O)[C@H](O)C(C)(C)CO [D-Pantethine] | 1.01 | 1.01 | 1 | 1
36 | O=C(O)c1ccccc1Nc1cc(Cl)ccc1C(=O)O [Lobenzarit disodium] | 0.992 | 1.02 | 1.02 | 0.959
